Hsp90 block: displaces geldanamycin probe from tumor Hsp90; P07900; NCI-N417 lysate Hsp90, Cy3B-geldanamycin FP displacement; inhibition, % at 30 µM; 64,000 tested, 0.35% active; AID 429;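 active = inhibition above 50%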;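 also: 0% = tracer plus lysate wells and 100% = tracer alone without lysate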
MMP13 inh: MMP13 (human) collagenase inhibition; 65,000 tested, 0.07% active; MMP-13 fTHP FRET cleavage, Mca fluorescence; AID 570; P45452; inhibition, % at 4 µM;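 active = inhibition above the mean of compound-free control plate wells plus 3 SD, cut at about 14% in these data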;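 also: 0% = DMSO wells and 100% = wells with reference MMP-13 inhibitor after basal subtraction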
DUSP1 inh: human dual specificity phosphatase 1 inhibition; recombinant MKP-1, OMFP hydrolysis fluorescence; 65,000 tested, 0.15% active; inhibition, %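 (compounds tested at a single concentration somewhere between 10 and 100 µM)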;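 active = inhibition above about 50%, limit read from the data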;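 also: 0% = DMSO max control wells and 100% = wells with enzyme stopped by NaOH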
WNV protease inh: WNV NS2B-NS3 proteinase inhibition; WNV NS2B-NS3 protease, fluorogenic substrate Ex360/Em465; hits give low values; z-score (concentration not given with the values); 65,000 tested, 0.18% active; AID 577; in the data active = z-score below about -3
Cdc25B inh: inhibitors of human Cdc25B phosphatase | AID 368 | recombinant Cdc25B, OMFP fluorescence Ex485/Em525 | P30305 | inhibition, %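 (compounds tested at 10 µM final in the well)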 | 65,000 tested, 0.1% active; in the data active = inhibition above about 50%
Target sequence (P30305 whole entry, looked up): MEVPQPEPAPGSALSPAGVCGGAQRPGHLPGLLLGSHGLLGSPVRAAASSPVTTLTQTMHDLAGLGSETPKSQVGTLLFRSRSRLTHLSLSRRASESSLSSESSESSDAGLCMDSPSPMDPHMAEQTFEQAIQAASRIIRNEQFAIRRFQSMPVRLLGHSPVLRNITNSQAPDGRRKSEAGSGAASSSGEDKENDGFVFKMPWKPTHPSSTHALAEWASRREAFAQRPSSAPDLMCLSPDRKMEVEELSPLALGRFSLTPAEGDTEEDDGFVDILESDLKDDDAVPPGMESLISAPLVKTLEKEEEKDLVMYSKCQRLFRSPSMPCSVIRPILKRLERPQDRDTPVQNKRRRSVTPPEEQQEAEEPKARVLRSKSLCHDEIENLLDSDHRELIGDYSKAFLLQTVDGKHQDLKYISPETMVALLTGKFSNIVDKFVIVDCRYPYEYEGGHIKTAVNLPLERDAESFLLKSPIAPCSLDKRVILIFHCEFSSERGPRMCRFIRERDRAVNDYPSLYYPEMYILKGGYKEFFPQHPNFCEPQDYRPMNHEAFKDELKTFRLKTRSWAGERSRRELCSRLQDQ
Htt clearance: compounds clearing mutant huntingtin protein | inhibition, % at 1.5 µM | 47,000 tested, 0.42% active | HeLa Exon1htt(103Q)mCFP, aggregate imaging; zero = plate's median compound well;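 active = inhibition of aggregate fluorescence above about 70%, also judged a hit by eye on the cell image, limit read from the data, passing the limit was not always enough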;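 also: cells exposed to compound for three days before fixation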
Redox 05 DTT: generates H2O2 by redox cycling in 0.5 mM DTT; shares compounds with Cdc25B inh; cell-free redox cycling H2O2 generation; EC50, µM; 30 tested, 50% active; AID 682; in the data active = EC50 below about 30 µM
Redox 1 DTT: redox cycling H2O2 generation, Cdc25B counter-screen. shares compounds with Cdc25B inh. cell-free redox cycling H2O2 generation, 1 mM DTT. EC50, µM. 30 tested, under 10 active; in the data active = EC50 below about 50 µM
* hit, by the source's call; i = inactive; . = no result given. Hits are enriched below; roughly 0.89% of the tested compounds scored in any of these assays.

SMILES	Hsp90 block	MMP13 inh	DUSP1 inh	WNV protease inh	Cdc25B inh	Htt clearance	others
Cc1ccc(CN2CCN(CC(=O)N3CCC(C(N)=O)CC3)C2=O)cc1	-1.4	-0.9	-1.5	0.7	69.9*	.
COc1ccc(C(=O)CSc2nnc(CNC(=O)c3ccc(OC)c(OC)c3)n2C)cc1	0.7	0.6	73.6*	-0.32	-9.6	.
CCSC(N)=Nc1ccc(C(F)(F)F)cc1	-1.3	.	.	.	.	.
CCCCC/C=C\CC(O)/C=C/c1cccc(CC(O)CCCCO)n1 (stereo not given)	-2.4	.	.	.	.	.
O=C(CCCn1c(=S)[nH]c2ccccc2c1=O)N1CCCCC1	-1.2	1.0	1.4	1.24	-17.0	72.6*
Cc1nn(-c2ccccc2)c2sc(C(=O)OC3CCOC3=O)cc12 (stereo not given)	-1.7	-97.6	31.2	-3.5*	1.3	.
CCOc1ccc(C2Oc3nc(SC)nnc3-c3ccccc3N2C(C)=O)cc1OC (stereo not given)	3.5	4.8	0.3	0.16	0.5	.
Nc1c(S(=O)(=O)O)cc(Nc2ccc(Nc3nc(Cl)nc(Nc4ccc(S(=O)(=O)O)cc4)n3)c(S(=O)(=O)O)c2)c2c1C(=O)c1ccccc1C2=O	38.7	.	.	.	.	.
Nc1cc(OC(=O)c2cccs2)nn1S(=O)(=O)c1ccc(F)cc1	2.1	2.5	1.2	-5.26*	-6.0	-33.0
O=C1C2C3C=CC(C3)C2C(=O)N1CNc1ccc(O)cc1 (stereo not given)	60.9*	4.3	7.3	-0.44	-18.8	.
Cc1ccc(CNC(=O)CSc2n[nH]c(N)n2)cc1	1.1	-1.1	1.6	-0.36	0.2	82.2*
O=C(Nc1ccc2c(c1)OCO2)N1CCN(S(=O)(=O)c2ccc(Cl)cc2)CC1	1.6	1.0	4.2	0.78	-4.6	77.3*
O=C(CSc1n[nH]c(-c2ccccc2)n1)c1ccc(O)c(O)c1	76.4*	1.5	-6.9	0.15	-4.2	.
CC(=O)c1cccc(NC(=O)CSc2nnc(-c3ccc(S(=O)(=O)N4CCCC4)cc3)o2)c1	60.7*	4.5	-4.2	1.21	6.4	.
CN[C@H](CC(C)C)C(=O)N[C@H]1C(=O)N[C@@H](CC(N)=O)C(=O)N[C@H]2C(=O)N[C@H]3C(=O)N[C@H](C(=O)N[C@H](C(=O)O)c4cc(O)cc(O)c4-c4cc3ccc4O)[C@H](O)c3ccc(c(Cl)c3)Oc3cc2cc(c3O[C@@H]2O[C@H](CO)[C@@H](O)[C@H](O)[C@H]2O[C@H]2C[C@](C)(N)[C@H](O)[C@H](C)O2)Oc2ccc(cc2Cl)[C@H]1O	i	.	.	.	.	.
COC(=O)n1c(=O)oc2cc(S(=O)(=O)N3CCOCC3)ccc21	0.8	-0.8	3.8	-0.37	2.8	.
Cc1ccc(-n2nc(C)c3cc(C(=O)O)sc32)cc1	-6.3	-0.3	-2.2	-0.49	2.1	.
O=C(c1ccco1)N1CCN(c2nnc(-c3ccccc3)c3ccccc23)CC1	.	.	.	.	.	25.6
COC(=O)c1c(-c2cc(OC)c(OC)c(OC)c2)c2ccc(OCc3ccccn3)cc2c(=O)n1-c1ccc(N)cc1	-0.1	.	.	.	.	.
O=C1NCCCc2c1oc1cc(Br)c(O)c(Br)c21	2.4	2.2	5.1	0.95	19.2	.
O=C(CN1CCOCC1)N1CCc2ccccc2C(c2ccccc2)C1 (stereo not given)	1.2	1.6	-17.6	-1.16	4.5	.
O=C(NC1(C(F)(F)F)N=C2SCCN2C1=O)C1CCCCC1 (stereo not given)	-0.8	3.7	-11.1	0.18	-11.9	9.4
Cc1ccc(CCNC(=O)CCNS(=O)(=O)c2ccc3c(c2)c(=O)n(C)c(=O)n3C)cc1	-1.9	-3.5	-1.9	-0.21	1.5	.
O=C(COc1ccc2ccccc2c1)N1CCN(C(=O)c2cccnc2)CC1	.	.	.	.	.	-18.1
CCN(CC)CCCNc1cc(OC)c(Nc2ccccc2)c2cccnc12	129.5*	.	.	.	.	.
SMILES	Hsp90 block	MMP13 inh	DUSP1 inh	WNV protease inh	Cdc25B inh	Htt clearance	others
COc1ccc(OC)c(-n2c(C)nc3cc(C(=O)O)ccc32)c1	60.8*	-3.5	23.8	0.97	2.1	73.5*
NCCCCNS(=O)(=O)c1cccc2c(Cl)cccc12	-3.0	.	.	.	.	.
CCn1cc(C(=O)O)c(=O)c2cc(F)c(N3CCNC(C)C3)c(F)c21 (stereo not given)	2.1	.	.	.	.	.
CN(C)C=Nc1c(Br)cc(Br)c2nonc12	52.7*	8.2	-11.5	0.91	-1.7	90.7*
CCOC(=O)c1sc2nccc(N(C)C)c2c1N=CNOC	.	.	.	.	.	73.0*
COC(=O)CCC(=O)Nc1ccc(NC(=O)CCC(=O)OC)cc1	-2.5	1.9	-1.9	-0.96	-6.8	-46.5
CCOC(=O)c1sc(NC(=O)CSc2nnc(-c3ccc(OC)cc3)n2CCOC)nc1C	85.2*	-1.4	23.4	-0.62	-2.4	51.5
NC(=O)c1cc[n+](CC2=C(C(=O)O)N3C(=O)[C@@H](NC(=O)[C@@H](c4ccccc4)S(=O)(=O)[O-])[C@H]3SC2)cc1	1.5	.	.	.	.	.
Cc1ccc(NCN2C(=O)C3C4C=CC(C4)C3C2=O)cc1 (stereo not given)	-3.1	6.8	6.2	-0.82	-15.5	.
Nc1nc(Cl)nc2c1ncn2[C@@H]1O[C@H](COP(=O)(O)OP(=O)(O)OP(=O)(O)O)[C@H](O)C1O (stereo not given in full)	-0.5	.	.	.	.	.
O=C(c1ccc2c(=O)n(C3CCCC3)c(=S)[nH]c2c1)N1CCN(C2CCCCC2)CC1	-1.8	0.4	52.3*	-1.64	-2.1	-41.0
CCOC(=O)C(C(=O)OCC)c1cc(Br)c2noc3c2c1C(=O)c1ccccc1-3	.	6.6	31.6	0.29	62.0*	-56.9	Redox 05 DTT=26.1*;Redox 1 DTT=45.7*
O=C1NC(O)=NC1(c1ccccc1)c1ccccc1	-0.5	.	.	.	.	.
COC(=O)c1ccc2c(c1)SC1=C(CCCC1=O)N2	84.6*	-14.6	6.3	-0.6	1.3	-7.6
CCCCOC(=O)n1c(=O)oc2cc(S(=O)(=O)N3CCCCC3)ccc21	2.4	2.0	0.3	-0.58	2.0	72.3*
COc1ccccc1-c1cc(C(=O)NCCc2ccccc2)no1	.	.	.	.	.	78.6*
C[C@H]1CC2C3CCC4=CC(=O)C=C[C@]4(C)[C@@]3(Cl)[C@@H](O)C[C@]2(C)[C@@]1(O)C(=O)CO (stereo not given in full)	-1.3	.	.	.	.	.
COc1cccc(C(=O)NC2(C(F)(F)F)N=C3SCCN3C2=O)c1 (stereo not given)	2.2	-0.7	-1.6	-4.77*	-0.2	.
C=C/C(C)=C/[C@@]1(C)SC(=O)C(C)=C1O	-1.8	.	.	.	.	.
CC(C)C[C@H](NC(=O)C1OC1C(=O)O)C(=O)NCCCCN=C(N)N (stereo not given in full)	1.2	.	.	.	.	.
N#C/C(=C\c1ccc(O)c(O)c1)S(=O)(=O)c1ccccc1	42.1	12.7	12.1	-0.91	9.5	6.4
COCc1nnc(NC(=O)c2ccc(NC(C)=O)cc2)s1	-1.8	2.7	3.5	-0.6	-3.9	84.2*
C=CCN1CCc2c(cc(O)c(O)c2Br)[C@@H](c2ccccc2)C1	80.6*	.	.	.	.	.
CN(C)CCCOC(=O)Cc1ccc(Cl)cc1	-1.3	2.3	15.2	0.33	-0.8	-8.1
CN1C2CC(OC(=O)[C@H](CO)c3ccccc3)CC1C1OC12 (stereo not given in full)	2.6	.	.	.	.	.
CCCCCC1CCC(C(=O)O)CC1 (stereo not given)	0.9	-1.1	53.7*	-1.26	-4.4	.
COC(=O)Cc1cc(=O)n(-c2nc3ccccc3[nH]2)[nH]1	-4.6	57.4*	-10.5	2.97	3.6	.
C1CCc2c(nc3nnnn3c2NC2CCCC2)C1	.	.	.	.	.	-6.0
